Compound activity from PubChem.
Only a selection was taken, and hits are over-represented in it overall.
RMI-FANCM inh: RMI-FANCM interaction inhibition; Fluorescence polarization, RMI core complex with F-MM2 peptide; hits give low values; FP signal (polarization) at 33 µM; 70,000 tested, 0.58% active; in the data active means FP signal below about 40
Numbers stand for hits; - = inactive; ! = not confirmed by another sample.

SMILES	RMI-FANCM inh
CCOC(=O)c1c(C)oc2c1c(C=NC(C)c1ccccc1)c(O)c1ccccc12 (stereo not given)	-
COC(=O)N1CCc2c(sc(NC(=O)c3cccs3)c2-c2nc3ccccc3s2)C1	-
CCOc1ccc(C(=O)Nc2sc3c(c2-c2nc4ccccc4s2)CCN(C(C)C)C3)cc1	-31
Cc1ccc2nc(N(CCCN3CCOCC3)C(=O)C3CCCCC3)sc2c1	-
CCOC(=O)c1ccc(Nc2c(C#N)cnc3ccc(CC)cc23)cc1	-
CC(/C=C1\SC(=O)NC1=S)=C\c1ccccc1	-
COC(=O)c1sc(-c2ccccc2)cc1NC(=O)c1cccc(C(=O)Nc2cc(-c3ccccc3)sc2C(=O)OC)n1	-
N#Cc1ccc(Cl)nn1	-
O=C1c2c(O)cccc2Cc2cccc(O)c21	-5
Cc1cc(C)c(NC(=O)CSc2nncn2-n2cccc2)c(C)c1	-
O=C(c1ccc(Br)o1)N1CCOCC1	-
O=C(NCCS(=O)(=O)N1CCN(c2ncccn2)CC1)c1cccs1	-
O=C(CCc1ccc(O)cc1)N/N=C\c1cc(Cl)cc(Cl)c1O	37
CC1CCc2oc3c(cc(NS(=O)(=O)c4cccs4)c4ccccc43)c2C1 (stereo not given)	-
COc1cc2cc3c4cc(OC)c(OC)cc4cc[n+]3c(C)c2cc1OC	12!
COc1ccc(-c2cc3c(SCC(=O)Nc4cccc(SC)c4)nccn3n2)cc1	-
O=C(NC(=O)N1CCN(c2ccc(F)cc2)CC1)c1ccccc1	-
CCOC(=O)c1nn(-c2ccc(F)cc2)c(=O)cc1N1CCN(C(=O)OCC)CC1	-
CCS(=O)(=O)N1CCCc2cc(NS(=O)(=O)c3ccc(F)c(Cl)c3)ccc21	-
CCOC(=O)N1CCc2c(sc(NC(=O)CS(=O)(=O)c3ccccc3)c2C#N)C1	-
O=C1C([N+](=O)[O-])=C(O)c2cccc3cccc1c23	-1
O=C(O)CN1C(=O)/C(=C/c2ccc(Cl)cc2Cl)SC1=S	-
Cc1cccc2c1Oc1nc(-c3ccccc3)nc(SCC(=O)Nc3ccc4c(c3)OCCO4)c1C2	-
CC(C)(C)c1ccc(NC(=S)Nc2ncn[nH]2)cc1	-
O=C(Nc1ccc2c(=O)c3cccc(F)c3oc2c1)c1ccc([N+](=O)[O-])cc1	-
SMILES	RMI-FANCM inh
CCOC(=O)c1c(NC(=O)c2cc(C)no2)sc2c1CCN(Cc1ccccc1)C2	-
CCS(=O)(=O)N1CCc2ccc(NS(=O)(=O)c3ccc(F)c(Cl)c3)cc2C1	-
COc1ccc(-c2c3c(nc4sc(C(=O)c5ccc(Cl)c(Cl)c5)c(N)c24)CC(C)(C)CC3=O)cc1	-
CCCN1CCCc2cc(CCNC(=O)c3ccccc3OCC)ccc21	23
O=C(NCc1ccccn1)Nc1c[nH]c2ccccc12	25
COC(=O)CC1C(=O)NCCN1C(=S)NC(=O)c1cccs1 (stereo not given)	-
Cc1ccc(N2CCN(C(=O)N3CCCCC3)CC2)cc1C	-
CCCCC(=O)Nc1sc2c(c1C(N)=O)CCN(C(C)=O)C2	-
Cc1ccc(C)c(S(=O)(=O)Nc2ccc(C(=O)Nc3cccc(C(F)(F)F)c3)cc2)c1	-
O=S(=O)(O)c1nc2ccccc2o1	-
O=C(CSc1nccn2nc(-c3ccc(Cl)cc3)cc12)Nc1ccc(Br)cc1	-
C/C(=N\NC(=O)CCCC(=O)O)c1c(-c2ccccc2)c2cc(Cl)ccc2[nH]c1=O	-
Cc1ccc(-c2cc(=O)n(CC(=O)Nc3nc4ccc(C)cc4s3)cn2)cc1	-
COc1ccc(S(=O)(=O)N=C2C=C(Nc3cccc(C)c3)C(=O)c3ccccc32)cc1	13
COC(=O)Cn1c(=NC(=O)c2ccc(Br)s2)sc2cc(F)ccc21	-
CCOc1ccc(S(=O)(=O)NCC2CCN(Cc3cccs3)CC2)cc1F	-
